Test results published in PubChem BioAssay (NCATS).
Inconclusive results are not listed. Entries that show only a call come without a potency. A number with no mark means an inactive call. Active and inactive are the calls of the source. Calls follow the shape of the dose curve; as a rule, active = well fitted curve in the direction sought with a large enough effect; inconclusive = small, poorly fitted or top-dose-only effect, or another doubt; inactive = no such curve, though single readings can be large; an effect the other way counts as inactive or inconclusive.

Experiments:
[1] = biological target: Rap guanine nucleotide exchange factor 3 (Homo sapiens) (UniProt O95398); test: Confirmatory qHTS for antagonist of cAMP-regulated guanine nucleotide exchange factor 3 (EPAC1) (AID 1645880); also: nearly all actives have a fitted effect of over 55% in size; also: potency is read from the fitted curve at half-maximal effect
How it was run: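 Nucleotide exchange uses 100 nM EPAC1, 250 nM RAP1B-BODIPY-GDP and 50 uM GDP, with compounds in a concentration-titration series. After 5 min at room temperature, fluorescence (480 nm ex/540 nm em) is read every 5 min for 30 min. Data are normalized to control ATA and DMSO.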

[2] = biological target: Rap guanine nucleotide exchange factor 3 (Homo sapiens) (UniProt O95398); test: Confirmatory qHTS for agonist of cAMP-regulated guanine nucleotide exchange factor 3 (EPAC1) (AID 1645881);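 also: EPAC1 catalysed release of BODIPY-GDP from Rap1B seen as fluorescence loss; nearly all actives have a fitted effect of over 75% in size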
[3] = biological target: Rap guanine nucleotide exchange factor 4 (Homo sapiens) (UniProt Q8WZA2); test: Confirmatory qHTS for agonist of cAMP-regulated guanine nucleotide exchange factor 4 (EPAC2) (AID 1645884);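 also: nucleotide exchange releases bodipy-GDP from Rap1 and this lowers its fluorescence; nearly all actives have a fitted effect of over 65% in size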
[4] = biological target: Rap guanine nucleotide exchange factor 4 (Homo sapiens) (UniProt Q8WZA2); test: Confirmatory qHTS for antagonist of cAMP-regulated guanine nucleotide exchange factor 4 (EPAC2) (AID 1645885); also: nearly all actives have a fitted effect of over 25% in size; also: potency is read from the fitted curve at half-maximal effect
[5] = biological target: Rap guanine nucleotide exchange factor 3 (Homo sapiens) (UniProt O95398); test: Counterscreen qHTS for antagonist of cAMP-regulated guanine nucleotide exchange factor 3 (EPAC1) (AID 1645888);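 also: fluorescence loss as bound BODIPY-GDP is released from Rap1B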
How it was run: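 Measured: fluorescence of BODIPY-GDP bound to Rap1B, which falls as exchange proceeds. Conditions include 50 uM competing GDP, 5 and 30 min reads, and a later cAMP challenge for antagonist detection.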

Rap guanine nucleotide exchange factor 4 (Homo sapiens), sequence (Q8WZA2 whole entry, looked up): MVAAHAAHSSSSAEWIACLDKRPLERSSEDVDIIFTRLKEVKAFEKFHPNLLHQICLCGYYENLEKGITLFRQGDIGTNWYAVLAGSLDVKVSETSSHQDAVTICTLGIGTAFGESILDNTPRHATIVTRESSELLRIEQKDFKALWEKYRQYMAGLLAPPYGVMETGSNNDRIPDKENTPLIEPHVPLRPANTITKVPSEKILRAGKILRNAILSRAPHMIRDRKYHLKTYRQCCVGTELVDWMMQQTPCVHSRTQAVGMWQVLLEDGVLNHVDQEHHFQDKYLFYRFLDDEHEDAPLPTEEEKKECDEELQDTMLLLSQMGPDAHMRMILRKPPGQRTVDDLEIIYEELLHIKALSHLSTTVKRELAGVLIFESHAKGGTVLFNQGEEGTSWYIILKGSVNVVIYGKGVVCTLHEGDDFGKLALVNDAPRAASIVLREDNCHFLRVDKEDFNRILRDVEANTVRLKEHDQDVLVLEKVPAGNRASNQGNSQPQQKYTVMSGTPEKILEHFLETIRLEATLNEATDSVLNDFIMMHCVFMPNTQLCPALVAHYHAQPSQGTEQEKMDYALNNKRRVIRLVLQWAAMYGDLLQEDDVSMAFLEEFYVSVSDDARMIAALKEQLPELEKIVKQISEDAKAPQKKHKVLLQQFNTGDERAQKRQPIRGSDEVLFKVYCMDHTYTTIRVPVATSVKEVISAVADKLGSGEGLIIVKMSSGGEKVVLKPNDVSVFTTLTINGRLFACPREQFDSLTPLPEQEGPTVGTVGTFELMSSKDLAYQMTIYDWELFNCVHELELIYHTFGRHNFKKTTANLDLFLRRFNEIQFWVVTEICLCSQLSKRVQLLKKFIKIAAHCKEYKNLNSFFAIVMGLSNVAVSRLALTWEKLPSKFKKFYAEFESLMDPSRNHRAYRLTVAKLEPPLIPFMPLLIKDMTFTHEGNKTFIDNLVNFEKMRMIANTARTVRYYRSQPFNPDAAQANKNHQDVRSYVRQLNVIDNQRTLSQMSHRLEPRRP
Rap guanine nucleotide exchange factor 3 (Homo sapiens), sequence (O95398 whole entry, looked up): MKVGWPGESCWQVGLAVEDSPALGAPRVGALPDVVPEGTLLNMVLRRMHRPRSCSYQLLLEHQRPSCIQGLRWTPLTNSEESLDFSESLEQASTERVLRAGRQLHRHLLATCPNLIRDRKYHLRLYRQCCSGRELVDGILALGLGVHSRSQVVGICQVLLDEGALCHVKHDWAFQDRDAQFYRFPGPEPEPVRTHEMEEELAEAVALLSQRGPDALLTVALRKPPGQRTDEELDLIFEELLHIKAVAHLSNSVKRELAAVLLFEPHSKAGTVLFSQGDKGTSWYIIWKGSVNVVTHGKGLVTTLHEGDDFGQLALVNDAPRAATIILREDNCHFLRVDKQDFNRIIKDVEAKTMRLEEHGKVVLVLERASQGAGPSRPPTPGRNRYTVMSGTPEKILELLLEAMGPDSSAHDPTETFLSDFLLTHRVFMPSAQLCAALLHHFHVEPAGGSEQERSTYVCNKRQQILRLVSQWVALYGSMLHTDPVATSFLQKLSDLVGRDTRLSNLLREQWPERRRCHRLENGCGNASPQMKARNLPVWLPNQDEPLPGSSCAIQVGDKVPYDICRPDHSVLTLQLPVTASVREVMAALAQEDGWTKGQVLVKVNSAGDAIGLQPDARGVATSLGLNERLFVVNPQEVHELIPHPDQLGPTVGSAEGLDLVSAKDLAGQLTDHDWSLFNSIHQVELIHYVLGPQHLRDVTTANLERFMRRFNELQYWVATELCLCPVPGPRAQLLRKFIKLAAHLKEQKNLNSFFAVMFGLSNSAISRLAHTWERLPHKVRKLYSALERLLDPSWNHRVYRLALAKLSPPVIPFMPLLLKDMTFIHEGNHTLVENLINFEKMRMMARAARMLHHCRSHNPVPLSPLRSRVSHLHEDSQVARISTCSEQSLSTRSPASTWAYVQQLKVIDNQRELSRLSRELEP

SMILES: Cc1c(C(=O)NCCO)sc2nc3n(c(=O)c12)CCC3
- Potency [1]: inactive
- Potency [2]: inactive
- Potency [3]: inactive
- Potency [4]: inactive
- Potency [5]: inactive

SMILES: O=C(O)CN1C(=O)/C(=C\c2cccc(OCc3ccccc3F)c2)SC1=S
- Potency [1]: 42.6 µM (active)
- Potency [2]: inactive
- Potency [3]: inactive
- Potency [4]: 84.9 µM (active)
- Potency [5]: inactive

SMILES: Oc1ccc(Br)cc1C=Nc1cccn2cc(-c3ccccc3)nc12
- Potency [1]: 84.9 µM (active)
- Potency [2]: inactive
- Potency [3]: inactive
- Potency [4]: 75.7 µM (active)
- Potency [5]: inactive

SMILES: CCCCn1c(N)c(N(CCC(C)C)C(=O)Cc2ccc(S(=O)(=O)N3CCOCC3)s2)c(=O)[nH]c1=O
- Potency [1]: inactive
- Potency [2]: inactive
- Potency [3]: inactive
- Potency [4]: inactive
- Potency [5]: inactive

SMILES: Cc1ccccc1-c1nc(CS(=O)(=O)CC(=O)N(C)C2CCCCC2)c(C)o1
- Potency [1]: inactive
- Potency [2]: inactive
- Potency [3]: inactive
- Potency [4]: inactive
- Potency [5]: inactive

SMILES: COc1ccc(S(=O)(=O)N2CCOC23CCN(S(=O)(=O)c2cccs2)CC3)cc1
- Potency [1]: inactive
- Potency [2]: inactive
- activation [3]: 4.26% [at 17.1 µM, percent relative to cAMP agonist control]
- Potency [4]: inactive
- activity change, negative = inhibition [5]: -10.2% [at 30.8 µM]

SMILES: CC1=C(C(=O)OC2CCCC2)C(c2c(Cl)cccc2Cl)CC(=O)N1 (stereo not given)
- Potency [1]: inactive
- Potency [2]: inactive
- Potency [3]: inactive
- Potency [4]: inactive
- Potency [5]: inactive

SMILES: N#Cc1c(NC(=O)c2ccccc2)sc2c1CCCCC2
- Potency [1]: inactive
- Potency [2]: inactive
- activation [3]: 10.4% [at 17.1 µM, percent relative to cAMP agonist control]
- Potency [4]: inactive
- activity change, negative = inhibition [5]: 2.87% [at 30.8 µM]

SMILES: Cc1nc(SCC(=O)N2CCCCCC2)[nH]c(=O)c1C
- Potency [1]: inactive
- Potency [2]: inactive
- Potency [3]: inactive
- Potency [4]: inactive
- Potency [5]: inactive

SMILES: COc1cc(OC)c(NC(=O)N2CCC(CN3CCOCC3)CC2)cc1Cl
- Potency [1]: inactive
- Potency [2]: inactive
- Potency [3]: inactive
- Potency [4]: inactive
- Potency [5]: inactive

SMILES: CCOc1ccc(C2=CC(c3cccc(Br)c3)n3c(nc4ccccc43)N2)cc1Cl (stereo not given)
- Potency [1]: inactive
- Potency [2]: inactive
- Potency [3]: inactive
- Potency [4]: inactive
- Potency [5]: inactive

SMILES: CC(C)OC1(c2ccccc2)OC(=O)c2ccccc21 (stereo not given)
- Potency [1]: inactive
- Potency [2]: inactive
- Potency [3]: inactive
- Potency [4]: inactive
- Potency [5]: inactive

SMILES: C=CCN(c1ccccc1)S(=O)(=O)c1cccc(C(=O)N2CC(C)CC(C)C2)c1 (stereo not given)
- Potency [1]: inactive
- Potency [2]: inactive
- Potency [3]: inactive
- Potency [4]: inactive
- Potency [5]: inactive

SMILES: COC(=O)c1cc(NC(=O)CC2C(=O)OCCN2Cc2ccccc2)cc(C(=O)OC)c1 (stereo not given)
- Potency [1]: inactive
- Potency [2]: inactive
- Potency [3]: inactive
- Potency [4]: inactive
- Potency [5]: inactive

SMILES: N#C/C(=C\c1ccc(C(=O)O)cc1)c1nc2sc3c(c2c(=O)[nH]1)CCCC3
- Potency [1]: inactive
- Potency [2]: inactive
- activation [3]: 10.5% [at 17.1 µM, percent relative to cAMP agonist control]
- Potency [4]: inactive
- activity change, negative = inhibition [5]: 7.93% [at 30.8 µM]

SMILES: CCCCCn1c(C)c2c(OCC)cccc(=O)c2c1C
- Potency [1]: inactive
- Potency [2]: inactive
- activation [3]: 7.02% [at 17.1 µM, percent relative to cAMP agonist control]
- Potency [4]: inactive
- activity change, negative = inhibition [5]: 23.1% [at 30.8 µM]

SMILES: CN(c1ccccc1)S(=O)(=O)c1cccc(Cl)c1Cl
- Potency [1]: inactive
- Potency [2]: inactive
- Potency [3]: inactive
- Potency [4]: inactive
- Potency [5]: inactive

SMILES: COc1cc(/C=C/CNC[C@H]2O[C@@H](n3cnc4c(=O)[nH]c(N)nc43)[C@H](O)[C@@H]2O)ccc1O
- Potency [1]: inactive
- Potency [2]: inactive
- Potency [3]: inactive
- Potency [4]: inactive
- Potency [5]: inactive

SMILES: COC(=O)c1ccc2c(=O)n3nc(Nc4cc(OC)ccc4OC)sc3nc2c1
- Potency [1]: inactive
- Potency [2]: inactive
- Potency [3]: inactive
- Potency [4]: inactive
- Potency [5]: inactive

SMILES: Cc1ccc(NC(=O)C2CCN(S(=O)(=O)c3ccc4c(c3)OCCCO4)CC2)nc1
- Potency [1]: inactive
- Potency [2]: inactive
- activation [3]: 6.5% [at 17.1 µM, percent relative to cAMP agonist control]
- Potency [4]: inactive
- activity change, negative = inhibition [5]: 13.4% [at 30.8 µM]

SMILES: O=C(CCSc1nc2ccccc2o1)N1CCOCC1
- Potency [1]: inactive
- Potency [2]: inactive
- activation [3]: 0.888% [at 17.1 µM, percent relative to cAMP agonist control]
- Potency [4]: inactive
- activity change, negative = inhibition [5]: -23.1% [at 30.8 µM]

SMILES: N#C/C(=C/c1ccc(O)c(O)c1)c1nc2ccccc2[nH]1
- Potency [1]: 6.01 µM (active)
- Potency [2]: inactive
- Potency [3]: inactive
- Potency [4]: inactive
- Potency [5]: inactive

SMILES: NC(=O)COC(=O)c1ccc(Cl)c(S(=O)(=O)N(Cc2ccccc2)c2ccc(Cl)cc2)c1
- Potency [1]: inactive
- Potency [2]: inactive
- activation [3]: 4.76% [at 17.1 µM, percent relative to cAMP agonist control]
- Potency [4]: inactive
- activity change, negative = inhibition [5]: -4.28% [at 30.8 µM]

SMILES: CC(Oc1ccc(-c2nnco2)cc1)C(=O)N1CCOCC1 (stereo not given)
- Potency [1]: inactive
- Potency [2]: inactive
- Potency [3]: inactive
- Potency [4]: inactive
- Potency [5]: inactive

SMILES: Cc1ccc(NC(=O)Cn2nc(C)c3nn(-c4ccc(Cl)cc4)c(C)c3c2=O)cc1F
- Potency [1]: inactive
- Potency [2]: inactive
- Potency [3]: inactive
- Potency [4]: inactive
- Potency [5]: inactive
